The supplement of paper PMC10849652
The full data set covers some 7,900 targets. This sample favours those with a hit. About 0.6% of all pairs of compound and target were hits.

Key:
Experiment in all cases: log2 fold change, soluble protein after heating vs DMSO (PISA); higher = thermal stabilisation; K562 cells, 10 uM, 30 min; active = over 0.2 and 3.5 SD of the protein, either way, in both replicates (recomputed)
[1] = compound: COC1=CC=C(C=C1)CN2C=CC3=C2C=C(C=C3)C(=O)NO
Method in brief: (§1)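 K562 cells at 2×10^6 cells/mL were treated for 30 min with 10 μM compound, and aliquots were heated for 3 min over 48°C-58°C before pooling. Extraction used PBS with 0.5% NP-40 at 4°C, and soluble protein was the supernatant after 21,000xg for 90 min, measured by TMTpro 16plex LC-MS/MS with channel sums equalised. Thermal stability values, relative to control samples and from duplicates, are log2 fold changes.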

filanesib = compound: CON(C)C(=O)N1N=C(c2cc(F)ccc2F)S[C@@]1(CCCN)c1ccccc1 [filanesib]
Method in brief: as §1

zotarolimus = compound: CO[C@H]1C[C@@H]2CC[C@@H](C)[C@@](O)(O2)C(=O)C(=O)N2CCCC[C@H]2C(=O)O[C@H]([C@H](C)C[C@@H]2CC[C@H](n3cnnn3)[C@H](OC)C2)CC(=O)[C@H](C)/C=C(\C)[C@@H](O)[C@@H](OC)C(=O)[C@H](C)C[C@H](C)/C=C/C=C/C=C/1C [zotarolimus]
Method in brief: as §1

idasanutlin = compound: COc1cc(C(=O)O)ccc1NC(=O)[C@@H]1N[C@@H](CC(C)(C)C)[C@](C#N)(c2ccc(Cl)cc2F)[C@H]1c1cccc(Cl)c1F [idasanutlin]
Method in brief: as §1

alisertib = compound: COc1cc(Nc2ncc3c(n2)-c2ccc(Cl)cc2C(c2c(F)cccc2OC)=NC3)ccc1C(=O)O [alisertib]
Method in brief: as §1

[2] = compound: COc1cc2nc(-c3cc(F)ccc3O)nc(N[C@@H]3CNC[C@H]3C(C)(C)O)c2cc1OC
Method in brief: as §1

gefitinib = compound: COc1cc2ncnc(Nc3ccc(F)c(Cl)c3)c2cc1OCCCN1CCOCC1 [gefitinib]
Method in brief: as §1

[3] = compound: COc1cccc2cc(-c3nc([C@H]4CC[C@H](C(=O)O)CC4)n4ncnc(N)c34)[nH]c12
Method in brief: as §1

lapatinib = compound: CS(=O)(=O)CCNCc1ccc(-c2ccc3ncnc(Nc4ccc(OCc5cccc(F)c5)c(Cl)c4)c3c2)o1 [lapatinib]
Method in brief: as §1

[4] = compound: CS(=O)(=O)c1ccc(-c2cnc(N)c(C(=O)Nc3ccccc3)n2)cc1
Method in brief: as §1

crizotinib = compound: C[C@@H](Oc1cc(-c2cnn(C3CCNCC3)c2)cnc1N)c1c(Cl)ccc(F)c1Cl [crizotinib]
Method in brief: as §1

[5] = compound: C[C@@H]1COCCN1C2=NC(=NC(=C2)C3(CC3)S(=O)(=O)C)C4=C5C=CNC5=CC=C4
Method in brief: as §1

[6] = compound: C[C@H](C1=CC=C(C=C1)C(=O)NC2=C3C=CNC3=NC=C2)N
Method in brief: as §1

duvelisib = compound: C[C@H](Nc1ncnc2nc[nH]c12)c1cc2cccc(Cl)c2c(=O)n1-c1ccccc1 [duvelisib]
Method in brief: as §1

tozasertib = compound: Cc1cc(Nc2cc(N3CCN(C)CC3)nc(Sc3ccc(NC(=O)C4CC4)cc3)n2)n[nH]1 [tozasertib]
Method in brief: as §1

[7] = compound: Cc1cc(SCc2sc(-c3ccc(C(F)(F)F)cc3)nc2C)ccc1OCC(=O)O
Method in brief: as §1

doramapimod = compound: Cc1ccc(-n2nc(C(C)(C)C)cc2NC(=O)Nc2ccc(OCCN3CCOCC3)c3ccccc23)cc1 [doramapimod]
Method in brief: as §1

ispinesib = compound: Cc1ccc(C(=O)N(CCCN)[C@@H](c2nc3cc(Cl)ccc3c(=O)n2Cc2ccccc2)C(C)C)cc1 [ispinesib]
Method in brief: as §1

pictilisib = compound: CS(=O)(=O)N1CCN(Cc2cc3nc(-c4cccc5[nH]ncc45)nc(N4CCOCC4)c3s2)CC1 [pictilisib]
Method in brief: as §1

gandotinib = compound: Cc1cc(Nc2cc(CN3CCOCC3)c3nc(C)c(Cc4ccc(Cl)cc4F)n3n2)n[nH]1 [gandotinib]
Method in brief: as §1

Measured: log2 fold change

MLST8 (UniProt Q9BVC4)
inactive: [1] 0.1 | filanesib -0.206 | zotarolimus -0.12 | idasanutlin -0.154 | alisertib 0.019 | [2] 0.055 | gefitinib -0.041 | [3] -0.081 | lapatinib -0.039 | [4] -0.07 | crizotinib -0.12 | [5] 0.014 | [6] 0.089 | duvelisib 0.067 | tozasertib 0.006 | [7] 0.079 | doramapimod 0.042

MPHOSPH8 isoform 2 (UniProt Q99549)
inactive: [1] -0.002 | filanesib 0.128 | zotarolimus -0.191 | idasanutlin 0.062 | alisertib -0.016 | [2] 0.032 | [3] 0.125 | lapatinib 0.024 | [4] -0.068 | crizotinib -0.036 | [5] -0.05 | [6] 0.045 | duvelisib -0.006 | tozasertib 0.04 | [7] -0.018 | doramapimod 0.059 | ispinesib 0.18

NSMCE4A (UniProt Q9NXX6)
inactive: [1] 0.033 | filanesib 0.049 | zotarolimus 0.019 | idasanutlin 0.017 | alisertib -0.087 | [2] -0.018 | gefitinib 0.181 | lapatinib 0.034 | pictilisib -0.011 | [4] 0.038 | crizotinib 0.072 | [5] -0.055 | [6] -0.009 | duvelisib 0.119 | gandotinib 0.144 | tozasertib 0.086 | [7] 0.054 | doramapimod 0.047 | ispinesib 0.062
active: [3] -0.437

MTFR1L (UniProt Q9H019)
Chain of UniProt Q9H019 (Q9H019 whole entry, looked up): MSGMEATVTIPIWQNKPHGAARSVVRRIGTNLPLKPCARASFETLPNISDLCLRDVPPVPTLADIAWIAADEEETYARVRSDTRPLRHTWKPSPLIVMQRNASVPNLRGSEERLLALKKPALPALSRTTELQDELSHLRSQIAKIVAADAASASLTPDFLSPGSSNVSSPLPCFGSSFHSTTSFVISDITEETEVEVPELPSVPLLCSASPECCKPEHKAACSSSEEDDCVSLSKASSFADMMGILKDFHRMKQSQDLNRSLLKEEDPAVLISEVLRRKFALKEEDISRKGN
inactive: [1] 0.036 | filanesib -0.09 | zotarolimus 0.037 | idasanutlin -0.04 | [2] -0.111 | gefitinib 0.083 | lapatinib 0.044 | pictilisib 0.011 | [4] 0.059 | crizotinib -0.162 | [5] -0.088 | [6] 0.153 | duvelisib -0.146 | gandotinib -0.123 | tozasertib -0.084 | [7] 0.039 | doramapimod 0.042 | ispinesib -0.329

OPHN1 (UniProt O60890)
active: gandotinib -0.636
inactive: [1] -0.261 | filanesib -0.004 | zotarolimus -0.049 | idasanutlin -0.015 | alisertib -0.036 | gefitinib -0.002 | [3] 0.04 | pictilisib 0.242 | [4] 0.011 | crizotinib -0.06 | [5] 0.107 | [6] 0.14 | duvelisib 0.103 | tozasertib -0.035 | [7] -0.21 | doramapimod 0.26 | ispinesib 0.018

MRPS16 (UniProt Q9Y3D3)
active: idasanutlin -0.348
inactive: [1] -0.102 | filanesib 0.044 | zotarolimus 0.04 | alisertib 0.02 | [2] -0.054 | gefitinib -0.045 | [3] -0.011 | lapatinib 0.039 | pictilisib -0.03 | [4] 0.061 | crizotinib 0.014 | [5] 0.028 | [6] 0.159 | gandotinib -0.031 | tozasertib 0.05 | doramapimod 0.001 | ispinesib -0.266

NPC1L1 (UniProt Q9UHC9)
Chain of UniProt Q9UHC9 (Q9UHC9 whole entry, looked up): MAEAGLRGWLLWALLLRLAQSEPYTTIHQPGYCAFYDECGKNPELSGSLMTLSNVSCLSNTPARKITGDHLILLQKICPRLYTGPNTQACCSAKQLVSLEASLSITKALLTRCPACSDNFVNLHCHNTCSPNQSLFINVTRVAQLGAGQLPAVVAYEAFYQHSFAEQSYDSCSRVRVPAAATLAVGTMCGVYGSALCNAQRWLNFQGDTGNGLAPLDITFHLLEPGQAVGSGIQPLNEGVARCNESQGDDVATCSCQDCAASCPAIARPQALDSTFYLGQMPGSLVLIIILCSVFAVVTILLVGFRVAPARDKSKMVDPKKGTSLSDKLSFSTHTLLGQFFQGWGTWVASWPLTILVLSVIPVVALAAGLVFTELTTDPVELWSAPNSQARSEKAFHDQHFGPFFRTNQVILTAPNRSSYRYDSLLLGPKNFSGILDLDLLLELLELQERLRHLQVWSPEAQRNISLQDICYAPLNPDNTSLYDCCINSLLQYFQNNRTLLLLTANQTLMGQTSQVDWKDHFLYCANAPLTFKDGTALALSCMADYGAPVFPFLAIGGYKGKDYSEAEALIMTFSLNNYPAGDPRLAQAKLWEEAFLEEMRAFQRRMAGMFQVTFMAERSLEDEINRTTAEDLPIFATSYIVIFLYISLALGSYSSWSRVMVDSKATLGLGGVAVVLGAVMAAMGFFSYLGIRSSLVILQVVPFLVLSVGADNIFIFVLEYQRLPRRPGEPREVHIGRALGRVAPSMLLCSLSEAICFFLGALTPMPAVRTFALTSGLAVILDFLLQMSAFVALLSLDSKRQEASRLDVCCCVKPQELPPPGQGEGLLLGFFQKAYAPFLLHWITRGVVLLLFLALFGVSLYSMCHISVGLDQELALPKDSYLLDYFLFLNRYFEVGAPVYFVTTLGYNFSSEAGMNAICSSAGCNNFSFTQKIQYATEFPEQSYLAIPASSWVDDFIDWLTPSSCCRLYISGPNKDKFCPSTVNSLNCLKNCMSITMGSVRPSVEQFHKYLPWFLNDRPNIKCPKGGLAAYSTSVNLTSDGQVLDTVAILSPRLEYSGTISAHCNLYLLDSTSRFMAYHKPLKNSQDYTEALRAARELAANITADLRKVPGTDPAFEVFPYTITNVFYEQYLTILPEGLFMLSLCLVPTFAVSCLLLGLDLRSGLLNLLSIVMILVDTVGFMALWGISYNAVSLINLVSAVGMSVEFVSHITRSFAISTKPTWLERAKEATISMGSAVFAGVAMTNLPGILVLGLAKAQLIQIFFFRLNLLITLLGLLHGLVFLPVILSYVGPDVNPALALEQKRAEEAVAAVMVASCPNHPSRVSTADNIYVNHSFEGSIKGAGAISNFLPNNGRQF
inactive: [1] -0.177 | filanesib -0.099 | zotarolimus -0.09 | idasanutlin -0.041 | alisertib -0.144 | [2] 0.079 | gefitinib 0.557 | [3] 0.106 | lapatinib -0.105 | [4] 0.002 | crizotinib -0.07 | [6] -0.044 | duvelisib 0.107 | tozasertib -0.059 | [7] -0.159 | doramapimod 0.033

NUDT1 (UniProt P36639)
inactive: [1] 0.043 | filanesib -0.06 | zotarolimus -0.068 | idasanutlin -0.169 | alisertib -0.017 | [2] 0.11 | gefitinib 0.354 | [3] -0.046 | lapatinib -0.016 | pictilisib -0.01 | [4] 0.185 | [5] 0.08 | [6] 0.107 | duvelisib 0.61 | gandotinib -0.167 | tozasertib -0.057 | [7] 0.017 | doramapimod -0.113 | ispinesib 0.012

MYH16 (UniProt Q9H6N6)
Chain of UniProt Q9H6N6 (Q9H6N6 whole entry, looked up): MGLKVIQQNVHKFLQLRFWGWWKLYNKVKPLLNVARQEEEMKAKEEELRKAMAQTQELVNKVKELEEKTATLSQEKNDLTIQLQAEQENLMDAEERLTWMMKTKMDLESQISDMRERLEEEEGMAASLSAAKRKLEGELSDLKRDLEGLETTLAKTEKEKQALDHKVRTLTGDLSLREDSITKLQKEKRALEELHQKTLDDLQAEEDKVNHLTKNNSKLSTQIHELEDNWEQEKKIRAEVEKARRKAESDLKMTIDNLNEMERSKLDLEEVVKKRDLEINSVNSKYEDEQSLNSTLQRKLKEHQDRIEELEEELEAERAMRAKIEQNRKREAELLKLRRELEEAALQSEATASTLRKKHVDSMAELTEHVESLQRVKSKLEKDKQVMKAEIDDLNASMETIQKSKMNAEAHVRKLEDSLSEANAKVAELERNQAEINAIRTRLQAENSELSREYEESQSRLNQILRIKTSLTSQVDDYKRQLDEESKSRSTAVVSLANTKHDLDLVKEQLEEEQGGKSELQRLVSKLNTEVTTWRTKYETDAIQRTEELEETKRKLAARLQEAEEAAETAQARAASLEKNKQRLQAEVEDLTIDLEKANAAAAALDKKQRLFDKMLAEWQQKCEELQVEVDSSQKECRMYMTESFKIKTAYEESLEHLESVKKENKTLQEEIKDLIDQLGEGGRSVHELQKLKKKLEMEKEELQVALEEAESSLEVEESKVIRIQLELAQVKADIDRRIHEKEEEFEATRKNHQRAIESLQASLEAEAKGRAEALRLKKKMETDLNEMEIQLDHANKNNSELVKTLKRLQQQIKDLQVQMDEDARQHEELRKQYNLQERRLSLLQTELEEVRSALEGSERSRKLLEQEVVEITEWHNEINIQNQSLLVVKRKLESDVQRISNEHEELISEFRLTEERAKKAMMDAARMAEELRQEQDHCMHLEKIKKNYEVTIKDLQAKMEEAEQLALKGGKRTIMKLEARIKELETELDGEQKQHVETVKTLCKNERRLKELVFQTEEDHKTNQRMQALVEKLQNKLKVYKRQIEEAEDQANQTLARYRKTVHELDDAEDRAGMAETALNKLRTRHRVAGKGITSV
inactive: filanesib -0.263 | zotarolimus -0.118 | idasanutlin -0.066 | alisertib 0.163 | [2] -0.052 | gefitinib -0.03 | [3] -0.031 | lapatinib 0.204 | pictilisib -0.448 | [4] -0.33 | crizotinib -0.097 | [6] -0.012 | gandotinib -0.279 | tozasertib -0.027 | doramapimod 0.399
active: [1] 0.886

P4HA2 (UniProt O15460)
Chain of UniProt O15460 (O15460 whole entry, looked up): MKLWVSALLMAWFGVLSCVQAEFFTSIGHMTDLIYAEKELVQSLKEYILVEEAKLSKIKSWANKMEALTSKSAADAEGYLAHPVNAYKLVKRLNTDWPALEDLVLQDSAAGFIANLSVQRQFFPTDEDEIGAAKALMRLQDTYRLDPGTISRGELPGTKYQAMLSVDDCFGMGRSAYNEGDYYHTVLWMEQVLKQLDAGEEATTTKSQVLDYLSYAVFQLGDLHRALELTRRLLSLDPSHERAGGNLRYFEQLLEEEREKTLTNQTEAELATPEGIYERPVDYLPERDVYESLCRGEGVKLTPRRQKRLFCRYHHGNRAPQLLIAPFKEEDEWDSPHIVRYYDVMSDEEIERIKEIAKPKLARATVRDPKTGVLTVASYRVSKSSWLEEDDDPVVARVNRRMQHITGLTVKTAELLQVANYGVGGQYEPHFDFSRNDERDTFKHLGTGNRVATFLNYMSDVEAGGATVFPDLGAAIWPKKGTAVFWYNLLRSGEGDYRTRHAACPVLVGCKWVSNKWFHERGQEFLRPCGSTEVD
active: [5] -0.627
inactive: [1] -0.109 | filanesib 0.078 | zotarolimus 0.026 | alisertib 0.011 | [2] -0.139 | gefitinib 0.006 | [3] -0.11 | lapatinib 0.075 | pictilisib -0.003 | [4] 0.079 | crizotinib 0.023 | [6] 0.178 | duvelisib 0.037 | gandotinib 0.021 | tozasertib -0.005 | [7] 0.053 | doramapimod 0.069 | ispinesib -0.088

PAFAH2 (UniProt Q99487)
inactive: [1] -0.025 | filanesib -0.089 | zotarolimus 0.012 | idasanutlin 0.153 | [2] 0.043 | lapatinib -0.037 | [4] 0.005 | crizotinib 0.029 | [6] 0.08 | duvelisib 0.215 | tozasertib -0.011 | [7] -0.057 | doramapimod 0.053 | ispinesib -0.044

MRPS26 (UniProt Q9BYN8)
active: ispinesib -0.421
inactive: [1] -0.039 | filanesib 0.09 | zotarolimus 0.04 | idasanutlin -0.145 | alisertib -0.078 | [2] 0.041 | [3] 0.072 | lapatinib 0.074 | pictilisib -0.155 | [4] 0.097 | crizotinib 0.005 | [5] 0.009 | [6] 0.291 | duvelisib 0.002 | gandotinib 0.158 | tozasertib 0.146 | [7] 0.065 | doramapimod 0.059

NAA11 (UniProt Q9BSU3)
Chain of UniProt Q9BSU3 (Q9BSU3 whole entry, looked up): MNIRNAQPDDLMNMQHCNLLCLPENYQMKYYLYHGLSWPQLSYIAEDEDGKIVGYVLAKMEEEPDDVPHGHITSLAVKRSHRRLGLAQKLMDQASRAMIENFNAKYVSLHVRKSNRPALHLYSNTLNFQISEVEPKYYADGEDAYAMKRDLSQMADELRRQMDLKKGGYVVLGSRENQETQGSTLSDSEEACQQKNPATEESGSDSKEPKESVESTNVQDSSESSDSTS
inactive: [1] 0.077 | filanesib -0.026 | zotarolimus -0.022 | idasanutlin 0.037 | alisertib -0.066 | [2] 0.13 | gefitinib 0.037 | [3] 0.116 | lapatinib -0.085 | [4] 0.027 | crizotinib -0.065 | [5] 0.006 | [6] 0.086 | duvelisib -0.015 | tozasertib 0.007 | [7] 0.114 | doramapimod -0.037 | ispinesib -0.009

NISCH (UniProt Q9Y2I1)
active: ispinesib -0.408
inactive: [1] -0.008 | filanesib -0.029 | zotarolimus -0.022 | idasanutlin -0.015 | alisertib 0.023 | [2] -0.119 | gefitinib -0.014 | [3] 0.106 | lapatinib 0.041 | pictilisib -0.061 | [4] -0.026 | crizotinib -0.284 | [5] 0.035 | [6] 0.047 | duvelisib -0.363 | gandotinib -0.4 | tozasertib 0.006 | [7] 0.126 | doramapimod 0.054

MT-ND1 (UniProt P03886)
Chain of UniProt P03886 (P03886 whole entry, looked up): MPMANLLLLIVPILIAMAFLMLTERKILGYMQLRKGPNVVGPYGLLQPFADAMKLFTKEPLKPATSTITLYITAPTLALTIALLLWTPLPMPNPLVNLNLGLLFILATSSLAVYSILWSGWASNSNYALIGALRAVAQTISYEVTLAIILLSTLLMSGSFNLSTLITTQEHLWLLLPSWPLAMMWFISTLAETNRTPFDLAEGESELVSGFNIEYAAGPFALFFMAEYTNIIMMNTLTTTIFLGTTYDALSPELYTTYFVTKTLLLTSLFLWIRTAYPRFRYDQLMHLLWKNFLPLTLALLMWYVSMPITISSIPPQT
inactive: [1] -0.051 | filanesib 0.053 | zotarolimus 0.131 | idasanutlin -0.141 | alisertib -0.015 | [2] -0.152 | gefitinib 0.1 | [3] 0.051 | lapatinib -0.113 | [4] -0.011 | crizotinib -0.179 | [5] 0.287 | [6] -0.039 | duvelisib 0.241 | tozasertib 0.105 | [7] -0.081 | doramapimod 0.056 | ispinesib 0.178

NPM3 (UniProt O75607)
Chain of UniProt O75607 (O75607 whole entry, looked up): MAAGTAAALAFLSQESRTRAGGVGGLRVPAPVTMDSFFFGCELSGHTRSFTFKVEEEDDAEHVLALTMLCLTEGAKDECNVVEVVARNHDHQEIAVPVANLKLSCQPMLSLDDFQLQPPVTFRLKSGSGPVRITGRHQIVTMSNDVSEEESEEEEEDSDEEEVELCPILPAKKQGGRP
inactive: [1] 0.123 | filanesib 0.116 | zotarolimus 0.104 | idasanutlin 0.258 | alisertib -0.205 | [2] 0.006 | gefitinib -0.011 | [3] -0.069 | lapatinib -0.003 | pictilisib -0.025 | [4] -0.125 | crizotinib 0.001 | [6] -0.043 | duvelisib 0.022 | gandotinib 0.109 | tozasertib -0.034 | [7] -0.011 | doramapimod 0.024 | ispinesib 0.022

NCK1 (UniProt P16333)
inactive: [1] 0.049 | filanesib -0.054 | zotarolimus 0.13 | idasanutlin -0.001 | alisertib -0.127 | [2] -0.165 | gefitinib 0.002 | [3] -0.024 | lapatinib -0.066 | [4] -0.077 | crizotinib -0.449 | [5] 0.171 | [6] 0.162 | duvelisib -0.135 | tozasertib 0.061 | [7] 0.076 | doramapimod -0.008 | ispinesib -0.173

OSBPL3 (UniProt Q9H4L5)
Chain of UniProt Q9H4L5 (Q9H4L5 whole entry, looked up): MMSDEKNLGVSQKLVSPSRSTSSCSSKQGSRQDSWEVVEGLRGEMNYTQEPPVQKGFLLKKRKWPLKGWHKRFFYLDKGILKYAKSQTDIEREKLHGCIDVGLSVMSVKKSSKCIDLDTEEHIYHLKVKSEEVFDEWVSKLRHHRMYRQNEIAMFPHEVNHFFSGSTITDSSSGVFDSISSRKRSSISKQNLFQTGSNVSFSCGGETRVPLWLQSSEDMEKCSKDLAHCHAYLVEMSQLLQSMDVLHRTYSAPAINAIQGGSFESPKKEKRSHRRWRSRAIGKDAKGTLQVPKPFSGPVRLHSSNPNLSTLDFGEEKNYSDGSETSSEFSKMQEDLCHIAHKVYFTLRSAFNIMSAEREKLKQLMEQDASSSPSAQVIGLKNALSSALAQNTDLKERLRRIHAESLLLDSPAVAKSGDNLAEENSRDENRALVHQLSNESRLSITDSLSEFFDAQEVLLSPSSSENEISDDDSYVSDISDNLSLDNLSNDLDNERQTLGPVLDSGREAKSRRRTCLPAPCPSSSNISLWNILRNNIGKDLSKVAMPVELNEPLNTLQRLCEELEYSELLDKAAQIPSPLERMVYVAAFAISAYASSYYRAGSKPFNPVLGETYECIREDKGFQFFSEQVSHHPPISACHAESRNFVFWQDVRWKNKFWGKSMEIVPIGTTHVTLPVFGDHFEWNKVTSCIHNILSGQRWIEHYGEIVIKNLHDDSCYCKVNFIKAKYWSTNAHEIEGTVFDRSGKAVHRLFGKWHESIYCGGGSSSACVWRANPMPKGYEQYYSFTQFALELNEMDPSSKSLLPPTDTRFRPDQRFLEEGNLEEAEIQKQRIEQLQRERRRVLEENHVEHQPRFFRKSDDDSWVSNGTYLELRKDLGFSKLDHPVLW
inactive: [1] -0.052 | filanesib 0.582 | zotarolimus 0.14 | idasanutlin 0.277 | [2] -0.688 | gefitinib 0.174 | lapatinib 0.391 | [4] 0.245 | crizotinib -0.017 | [5] -0.416 | [6] 0.572 | duvelisib -0.098 | tozasertib 0.198 | [7] 0.063 | doramapimod 0.189 | ispinesib -0.36
